Pol III holo inh – inhibitors of bacterial DNA polymerase III holoenzyme; reconstituted DNA polymerase III holoenzyme replication, biochemical; Potency, µM (series often up to 57.1 µM); 71,000 tested, 0.25% active
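Reconstituted *E. coli* holoenzyme (0.35 nM Pol III, 1 nM beta, 154 nM SSB, 2 nM primase) was preincubated with compound for 15 min at RT. Synthesis on 1.4 nM ssM13Gori ran 35 min, then was stopped with PicoGreen/EDTA and read as dsDNA fluorescence.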
Tau filament bind – tau filament binding. 71,000 tested, 2% active. AID 596. Potency, µM (titrated, usually from 57.1 µM). recombinant tau filaments, thioflavin S fluorescence, 15 h; filaments grown with octadecylsulfate alongside compound. P10636;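 note: actives lower thioflavin S fluorescence by blocking filaments or displacing dye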
Target sequence (P10636 whole entry, looked up): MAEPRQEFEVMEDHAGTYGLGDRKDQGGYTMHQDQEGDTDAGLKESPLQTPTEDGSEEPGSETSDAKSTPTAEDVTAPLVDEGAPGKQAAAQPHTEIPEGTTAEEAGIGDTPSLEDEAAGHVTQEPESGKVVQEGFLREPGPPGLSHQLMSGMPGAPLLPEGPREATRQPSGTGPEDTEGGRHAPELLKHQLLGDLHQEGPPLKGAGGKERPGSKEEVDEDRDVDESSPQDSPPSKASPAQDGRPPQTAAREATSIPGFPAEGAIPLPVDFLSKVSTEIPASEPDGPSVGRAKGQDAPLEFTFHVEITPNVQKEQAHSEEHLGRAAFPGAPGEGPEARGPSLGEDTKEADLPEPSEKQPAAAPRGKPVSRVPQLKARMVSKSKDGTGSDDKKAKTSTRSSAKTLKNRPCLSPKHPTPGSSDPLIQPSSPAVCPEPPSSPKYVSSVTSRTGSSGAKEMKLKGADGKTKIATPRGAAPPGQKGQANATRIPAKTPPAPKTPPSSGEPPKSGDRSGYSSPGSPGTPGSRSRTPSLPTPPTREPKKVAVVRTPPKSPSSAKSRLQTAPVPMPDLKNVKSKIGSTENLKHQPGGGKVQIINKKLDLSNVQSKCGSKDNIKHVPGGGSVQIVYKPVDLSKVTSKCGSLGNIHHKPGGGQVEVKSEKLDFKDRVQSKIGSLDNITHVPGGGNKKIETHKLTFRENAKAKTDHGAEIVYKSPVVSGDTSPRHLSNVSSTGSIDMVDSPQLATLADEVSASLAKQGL
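Assay mix: 1 uM His-tagged tau, 30 uM sodium octadecylsulfate, thioflavine S dye in HEPES/NaCl/DTT buffer. Compound is added prior to the inducer. Fluorescence after 15 h at 37 C.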
TsaE inh – YjeE (TsaE) inhibition, E. coli. 71,000 tested, 0.05% active. Potency, µM. purified YjeE enzyme, qHTS inhibition assay
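Purified YjeE (10 uM) with BODIPY Texas Red-labeled ADP probe (2 uM); compounds pin-transferred, 15 min at room temperature. Binding inhibition read as decreased fluorescence polarization; ADP titration as control.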
p53ts 32C tox – p53ts cell cytotoxicity, permissive temperature | H1299-p53A138V at 32C, ATP luminescence viability, 24 h | Potency, µM (highest dose often 46.1 µM), actives largely listed as cytotoxic | 130,000 tested, 0.93% active | AID 924; note: nearly all actives have a fitted effect of over 55% in size
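H1299-p53 A138V cells (temperature-sensitive p53) exposed 24 h to up to 46 uM compound at 32C, where p53 is wild-type in conformation. Viability read as ATP luminescence and normalised to DMSO and 100 uM tamoxifen. AC50 fitted with the Hill equation.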
p53ts 39C tox – cytotoxicity in p53ts cells at nonpermissive temperature. 130,000 tested, 1.5% active. H1299-p53A138V viability at 39C, ATP luminescence, 24 h. Potency, µM (highest dose often 46.1 µM), hits mostly cytotoxic; note: nearly all actives have a fitted effect of over 55% in size
ERK AVP block – inhibitors of vasopressin-stimulated ERK signaling pathway; HEK293-V1b, vasopressin-stimulated pERK AlphaScreen; Potency, µM (doses to about 57.5 µM), actives largely listed as inhibitors; 72,000 tested, 0.99% active; AID 995; note: nearly all actives have a fitted effect of over 55% in size
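qHTS, compounds titrated on V1b-expressing HEK293 cells. Preincubation 30 min at 37C, vasopressin 25 nM for 5 min, lysis 10 min, bead incubation 5 hr at room temperature.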
Numbers stand for hits; n = inactive; u = inconclusive; x = no result given; ! = a repeat was not active; [ ] = another dose, or the depositor's remark. Only some compounds are listed: those with a hit (about 3.2% of all), similar ones and a draw of the others. Calls come from the whole dose curve; as a rule, active = well fitted curve in the direction sought with a large enough effect; inconclusive = small, poorly fitted or top-dose-only effect, or another doubt; inactive = no such curve, though single readings can be large; an effect the other way counts as inactive or inconclusive.

SMILES	Pol III holo inh	Tau filament bind	TsaE inh	p53ts 32C tox	p53ts 39C tox	ERK AVP block
COc1ccc(CC(=O)NCc2ccc3c(c2)CCN3C(=O)c2ccc(C)cc2)cc1OC	x	x	x	n	n	x
O=C(Nc1ccccc1NC(=O)c1ccco1)c1ccco1	n	n	n	n	n	n
C=CCSC1=NC(N)=C(C#N)C2(CCCCC2)C1C(N)=O (stereo not given)	n	n	n	n	n	n
COc1ccc(-n2cc(-c3ccc4c(c3)OCO4)n(CC(=O)Nc3cccc(C)c3C)c2=O)c(OC)c1	x	x	x	n	n	x
Cc1cccc(N2CCN(S(=O)(=O)c3ccc(-c4cc(C(F)(F)F)on4)s3)CC2)c1C	x	x	x	n	n	x
Cc1cc2oc(C(=O)N(Cc3ccc(N(C)C)cc3)Cc3ccco3)c(C)c2cc1Cl	x	x	x	n	n	x
Nc1ccc(C(=O)O)cc1	n	n	n	n	n	n
CN1CCN(Cc2ccc(-c3ccc(Cl)cc3)o2)CC1	n	n	n	n	n	n
CCN1CCN(Cc2cc(=O)oc3cc(C)cc(C)c23)CC1	n	n	n	n	n	n
CCOC(=O)c1ccc(N2C(=O)c3[nH]nc(-c4ccc(C)cc4)c3C2c2cccc(F)c2)cc1 (stereo not given)	x	x	x	n	n	x
O=C(Nc1ccc2nc(SCC(=O)N3CCc4ccccc43)sc2c1)c1cccc(F)c1	x	x	x	n	n	x
CC(CN(C)C)CN1c2ccccc2Sc2ccccc21 (stereo not given)	x	x	x	n	n	n
Cc1c(CC(=O)NCCc2ccc(Cl)cc2)c(=O)oc2c(C)c3occ(C(C)(C)C)c3cc12	x	x	x	n	u	x
Clc1ccc2c(c1)N=C(N1CCNCC1)c1ccccc1N2	n	39.8µM	n	n	n	n
Cc1ccc(NC(=O)c2ccc3ccccc3n2)nc1	n	n	n	12.6µM	u	n
CCOC(=O)c1c(C)[nH]c2ccc3c(c12)CN1CCc2cc(OC)ccc2[C@@H]1O3	n	2.51µM	n	n	n	n
COc1ccc(-n2c(C)c(C(C)=O)c(C(C)=O)c2C)cc1OC	n	n	n	n	n	32µM
O=c1cc(-c2ccc(O)c(O)c2)oc2cc(O)cc(O)c12	u	u	n	x	x	n
Cc1ccc(N2C(=O)c3oc4ccccc4c(=O)c3C2c2cccc(O)c2)nc1 (stereo not given)	n	25.1µM	n	n	n	u
c1cn2cc(-c3ccc4c(c3)OCO4)nc2s1	n	n	n	16µM	13µM	n
CCOc1cc(C)c(S(=O)(=O)NC2CCCCC2)cc1C	n	10µM	n	n	n	n
Cc1c(Cc2ccccc2)sc(N)c1C(N)=O	n	16µM	n	n	n	n
O=S(=O)(Nc1cccc(-c2cn3ccsc3n2)c1)c1ccc(F)cc1	u	n	n	n	u	20µM
Cc1ccc(CS(=O)(=O)c2ncc(Cl)c(C(=O)Nc3nnc(C(C)C)s3)n2)cc1	x	x	x	13µM	5µM	x
O=S(=O)(Nc1cccc(-c2ccc(N3CCCCC3)nn2)c1)c1ccc(Cl)s1	x	x	x	10µM	5µM	x
SMILES	Pol III holo inh	Tau filament bind	TsaE inh	p53ts 32C tox	p53ts 39C tox	ERK AVP block
COc1ccc(OC)c(NC(=O)c2cc3cccc(OC)c3oc2=O)c1	x	x	x	n	n	x
Cc1cccc(/C=C(\c2nc3ccccc3[nH]2)S(=O)(=O)c2ccccc2)c1	x	x	x	4.5µM	4.5µM	x
Cc1ccc2sc(-c3ccc(NC(=O)CCN4C(=O)c5ccccc5C4=O)cc3)nc2c1	x	x	x	x	n	x
COc1ccccc1Nc1nn2c(=O)c3ccc(C(=O)NCc4ccc(F)cc4)cc3nc2s1	x	x	x	3.16µM	3.16µM	x
N#CCCn1c(=O)c(-c2cc(F)cc(F)c2)nc2cnc(Nc3ccccc3)nc21	n	n	n	n	n	n
C=CCC(O)CC1C2C(CC(O)CC=C)C3C1C3C2OC(C)(C)C (stereo not given)	x	x	x	n[9.22 µM]	n[9.22 µM]	n[11.5 µM]
Clc1cccc(-c2nc(-c3ccccn3)no2)c1	n	n	n	5µM	3.2µM	n
O=C(NCCc1ccccc1)c1cnn2c(C(F)F)cc(C3CC3)nc12	n	n	n	n	n	n
COc1ccc(OC)c(NC(=O)C2CCC(CNc3c(N4CCC(C)CC4)c(=O)c3=O)CC2)c1 (stereo not given)	n	3.16µM	n	n	n	u
CCCc1nc2sc3ccccc3c(=O)c2c(=O)n1Cc1ccco1	n	15.8µM	n	n	n	n
Cc1cccc(CNc2ncnc3ccc(-c4ccoc4)cc23)c1	n	n	n	n	n	n
CC(=O)N1CCCc2cc(S(=O)(=O)CCC(=O)N3CCN(c4cccc(C)c4)C(C)C3)ccc21 (stereo not given)	15.8µM	n	n	n	n	u
COc1cccc(C(=O)NC2CC3CCCC(C2)N3CC(=O)Nc2ccc(N(C)C)cc2)c1 (stereo not given)	n	13µM	n	n	n	n
CCCOc1ccc(NC(=O)CC2C(=O)N(c3ccccc3)C(=O)N2CCC(C)C)cc1 (stereo not given)	x	x	x	n	n	x
COc1ccccc1-c1ccc2ncnc(NCc3cnc(C)cn3)c2c1	n	n	n	n	n	20µM
O=C(Nc1cccc(C(=O)Nc2ccc(S(=O)(=O)O)c3cc(S(=O)(=O)O)cc(S(=O)(=O)O)c23)c1)Nc1cccc(C(=O)Nc2ccc(S(=O)(=O)O)c3cc(S(=O)(=O)O)cc(S(=O)(=O)O)c23)c1	13µM	n	n	n	n	n
CCOc1ccc2c(c1)c(=O)c(C(=O)c1ccccc1)cn2Cc1ccccc1F	x	x	x	n	n	x
Cc1noc(C(=O)Nc2ccc3c(c2)OCO3)c1Cl	n	10µM	n	u	n	n
N#Cc1ccccc1NC(=O)C(=O)NCCc1csc2nc(-c3cccc(F)c3)nn12	x	x	x	n	n	x
OC(CN1CCNCC1)Cn1c2ccc(Br)cc2c2cc(Br)ccc21 (stereo not given)	x	x	x	u	13µM	u
Cc1ccc2nc(N(Cc3cccnc3)C(=O)c3cccs3)sc2c1	x	x	x	n	n	x
CCN1CCN(CCCNC(=O)c2cnn(-c3ccc(C)cc3)c2C2CCN(C(=O)OC(C)(C)C)CC2)CC1	x	x	x	n	n	x
O=C(NCCc1ccc(Cl)cc1)C1CCN(C(=O)c2sccc2-n2cccc2)CC1	n	n	n	n	n	16µM
CS(=O)(=O)N1CCC2(CC1)CN(Cc1ccc(C#N)cc1)C2	n	n	n	n	n	n
Cn1ccc2cc(NC(=O)Nc3cccnc3)ccc21	n	n	n	u	16µM	n
CCOC(=O)CN(Cc1ccccc1)C(C(=O)NC1CCCCC1)c1ccccc1 (stereo not given)	x	x	x	n	2.51µM	x
CCOc1cc(NC(=O)c2ccco2)c(OCC)cc1NC(=O)Cc1cccc(OC)c1	n	10µM	n	n	n	n
N#Cc1cccc(-c2cc(NCc3cccs3)ncn2)c1	n	n	n	n	n	13µM
O=C(NCc1ccccc1F)c1cccc(NC(=O)N2CCSc3ncccc32)c1	x	x	x	n	n	x
COc1ccc(NC(=O)c2oc3ccc4c(c3c2C)C(=O)CC(C)(C)O4)cc1OC	x	x	x	10µM	4µM	x

Bioassay records: PubChem, National Center for Advancing Translational Sciences (NCATS)
